Rows were chosen to be rich in hits. Some 3.5% of all compounds tested hit in one or more screens of this group.
FadD28 FP inh: inhibitors of FadD28 bisubstrate probe binding, primary screen, biochemical, fluorescence polarization, single point | Mycobacterium tuberculosis FadD28 fatty-acid-AMP ligase | inhibition, % at 12.5 µM | 360,000 compounds, 0.22% hits; in the data active = inhibition above about 8.5%, passing the limit was not always enough
Rv3671c protease: Rv3671c serine protease inhibitors, primary screen, biochemical, fluorescence polarization, M. tuberculosis H37Rv. P9WHR9. inhibition, % at 5.96 µM. 320,000 compounds, 0.048% hits; in the data active = inhibition above about 38%;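 also: extracellular domain of Rv3671c used as enzyme; 0% = enzyme with DMSO and 100% = no enzyme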
FBA Mtb inh: Mtb FBA enzyme inhibitors, primary screen, biochemical, fluorescence, strain H37Rv | Fructose-bisphosphate aldolase (Mycobacterium tuberculosis (strain ATCC 25618 / H37Rv)), … | 360,000 compounds, 2.3% hits | inhibition, % at 1 µM | purified M. tuberculosis FBA, fluorescence read-out | AID 588726, 2011;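 also: 0% = vehicle and 100% = reference inhibitor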
Target sequence (P9WQA3 whole entry, looked up): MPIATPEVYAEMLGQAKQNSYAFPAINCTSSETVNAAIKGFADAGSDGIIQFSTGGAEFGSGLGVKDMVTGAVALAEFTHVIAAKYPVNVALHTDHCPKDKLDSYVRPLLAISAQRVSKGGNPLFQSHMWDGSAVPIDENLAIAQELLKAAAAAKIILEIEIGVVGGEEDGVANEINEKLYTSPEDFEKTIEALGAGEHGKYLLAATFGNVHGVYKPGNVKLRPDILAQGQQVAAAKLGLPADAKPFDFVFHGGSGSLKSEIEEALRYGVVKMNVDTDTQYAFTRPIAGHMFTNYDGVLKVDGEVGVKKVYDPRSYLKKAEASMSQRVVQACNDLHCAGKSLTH
Mtb hypoxia rep: PubChem AID 1159583. M. tuberculosis hypoxia-regulated fluorescent reporter, fluorescence. fluorescence inhibition, % (no concentration beside the values). 300,000 compounds, 0.1% hits; in the data active = fluorescence inhibition mostly above about 23%, no sharp cut-off; inactive = mostly below about 17%
GDH-TPI counter-1: GDH-TPI coupling enzyme inhibitors, primary screen, artefact control for M. tuberculosis FBA inhibitor project, biochemical, absorbance, full deck. inhibition, % at 4.8 µM. GDH-TPI coupled enzyme counterscreen, NADH absorbance. 360,000 compounds, 1.2% hits; in the data active = inhibition above about 30%;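 also: 0% = DMSO wells and 100% = wells lacking the enzyme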
Mtb UGM inh: M. tuberculosis UGM enzyme inhibitors, primary screen, biochemical, fluorescence polarization, single point | UDP-galactopyranose mutase (Mycobacterium tuberculosis (strain ATCC 25618 / H37Rv)), … | 320,000 compounds, 0.06% hits | inhibition, % at 10 µM | purified UGM, fluorescence polarization probe displacement; in the data active = inhibition above about 10%, passing the limit was not always enough
Mtb FBA confirm: M. tuberculosis aldolase blockers, biochemical, fluorescence, strain H37Rv, confirmation; inhibition, % at 1 µM; shares compounds with FBA Mtb inh; AID 651616, 2012; 5,600 compounds, 78% hits; purified M. tuberculosis FBA, fluorescence read-out;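 also: 0% = vehicle wells and 100% = reference inhibitor wells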
GDH-TPI counter-2: GDH-TPI coupling enzyme inhibitors, artefact control for M. tuberculosis FBA inhibitor project, biochemical, fluorescence, high throughput. shares compounds with FBA Mtb inh. GDH-TPI coupled enzyme counterscreen. inhibition, % at 1 µM. 5,600 compounds, 81% hits. AID 652141, 2013; in the data active = inhibition above about 10%
* marks the source's active call; other numbers are inactive results; x = not tested or not shown; + = active, no number. Rule as the data show it, unless noted: active = inhibition above about 27%; inactive = the rest.

SMILES	FadD28 FP inh	Rv3671c protease	FBA Mtb inh	Mtb hypoxia rep	GDH-TPI counter-1	Mtb UGM inh	Mtb FBA confirm	GDH-TPI counter-2
Cc1ccc2[nH]c3c(c2c1)CCC3=O	-0.2	4.5	65.0*	4.1	1.9	2.9	+	162.1*
O=C(CC(=O)NN=Cc1ccc(F)cc1)NCCc1ccccc1	x	x	x	7.3	x	x	x	x
CC1CC(C)CN(C(=O)c2cc3c(=O)n4ccccc4nc3s2)C1 (centres undefined)	x	8.6	52.7*	16.4	8.2	-1.8	+	+
CC(=O)C1CCC2C3CC(C)C4=CC(=O)CC[C@]4(C)C3C(O)C[C@]12C (some centres undefined)	x	x	x	6.2	x	x	x	x
Cc1ccc(S(=O)(=O)c2cc3c(=O)n4ccccc4nc3n(Cc3ccco3)c2=N)cc1	-3.8	-23.2	87.2*	-6.3	34.9*	0.9	+	+
O=C(Cc1ccc(Cl)cc1)Nc1ccc2c(c1)C(=O)NC2=O	-0.5	2.7	59.8*	-2.6	5.2	-1.1	51.2*	35.1*
CCCn1c(-c2cccs2)nc2c1c(=O)[nH]c(=O)n2Cc1ccccc1	-3.2	-5.9	32.5*	-6.3	5.7	1.4	130.5*	102.4*
CC(=NOC(=O)CC(C)C)c1cc(-c2ccc(Cl)cc2)no1	x	x	x	14.2	x	x	x	x
COc1cc(C=C2N=C(c3ccccc3)OC2=O)c(F)cc1OCc1ccccc1	x	x	x	16.1	x	x	x	x
CCCCNc1c(-c2ccc(SC(C)CC)c(OC)c2)nc2ccc(Cl)cn12 (centres undefined)	-0.6	1.0	16.1	4.5	10.8	5.6	x	x
CCOC(=O)c1oc2ccc(OC)cc2c1NC(=O)CN1CCN(C)CC1	-1.6	-0.8	39.7*	10.8	3.4	-3.9	0.6	-4.7
CCOC(=O)c1sc2nc(C)cc(C)c2c1N	-1.7	4.9	35.6*	4.2	23.1	0.6	64.5*	56.4*
CCCc1nc2ccc(N)cc2c(=O)n1Cc1ccccc1Cl	-2.0	4.3	27.9*	11.5	0.8	-0.3	105.3*	83.2*
CCOC(=O)COc1nc(-c2ccccc2)cc(-c2ccco2)c1C#N	-3.1	-11.5	57.6*	-3.7	13.2	-2.6	138.1*	127.0*
Cn1cncc1C#Cc1ccc2cc(C3(O)CCCCC3)oc(=O)c2c1	2.5	2.3	4.3	3.2	7.4	2.9	x	x
CC1=CC(=O)C(C(C)C)=C/C1=N\OC(=O)c1cccc2nc(C)oc12	-3.0	-6.0	32.1*	x	9.3	-0.6	69.1*	58.6*
Cc1cc(=O)n2[nH]cc(C(=O)O)c2n1	0.2	-0.5	38.3*	-3.6	8.1	-2.0	178.1*	146.4*
O=C(O)c1ccc2c(=O)n3c(nc2c1)/C(=C/c1ccc(C(F)(F)F)cc1)CC3	x	3.3	27.8*	-9.5	27.6	2.0	45.7*	33.5*
COc1cc(C=NNc2nnc3c(n2)[nH]c2ccccc23)ccc1O	x	x	x	8.2	x	x	x	x
CN1C(=CC(=O)c2cccnc2)Sc2ccccc21	x	x	x	1.5	x	x	x	x
Fc1ccccc1COc1ccc(C=NNC(=S)NCc2ccccc2)cc1	x	x	x	1.7	x	x	x	x
C#CCOC(=O)/C(=C/C=C/c1ccccc1)NC(=O)c1ccccc1	-6.1	-3.0	-2.2	6.1	22.6	-0.7	x	x
O=C(NN=Cc1ccccc1O)c1cccc(C(F)(F)F)c1	x	x	x	8.6	x	x	x	x
CC1CN(C(C)CO)C(=O)c2cccc(NC(=O)Nc3ccc4c(c3)OCO4)c2OC1CN(C)C(=O)Nc1ccccc1 (centres undefined)	x	x	x	11.5	x	x	x	x
